# Laboratory results reported in PubChem BioAssay (NCATS).
# “And” between values parts separate entries of the source, which are not always exact repeats. Equal entries are not always repeated. Results filed as inconclusive are left out. The source holds several records for some structures; these can differ, active in one and inactive in another. The source made the active and inactive calls. Unless noted, calls follow the shape of the dose curve; as a rule, active = well fitted curve in the direction sought with a large enough effect; inconclusive = small, poorly fitted or top-dose-only effect, or another doubt; inactive = no such curve, though single readings can be large; an effect the other way counts as inactive or inconclusive.
# What was measured:
# [1] = target: Cytochrome P450 2D6 (Homo sapiens) (UniProt P10635); experiment: Cytochrome P450 family 2 subfamily D member 6 (CYP2D6) small molecule antagonists: luciferase biochemical (cell-free) qHTS assay (AID 1645840; active = well fitted curve in the direction sought with a large enough effect in the repeat runs; an effect the other way counts as inactive or inconclusive; also: nearly all actives have a fitted effect of over 55% in size; as to activity change, negative = inhibition: % is scaled to controls: 0 for no effect and ±100 for the full control effect)
# How it was run: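 P450-Glo luminescent screen: recombinant CYP2D6 enzyme–proluciferin substrate mix preincubated with compound 10 min at room temperature, then NADPH regeneration added for 1 h at room temperature. Detection reagent added for 20 min; luciferin light read as relative luminescence units.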
# [2] = target: Cytochrome P450 2C9 (Homo sapiens) (UniProt P11712); experiment: Cytochrome P450 family 2 subfamily C member 9 (CYP2C9) small molecule antagonists: luciferase biochemical (cell-free) qHTS assay (AID 1645842; active = well fitted curve in the direction sought with a large enough effect in the repeat runs; an effect the other way counts as inactive or inconclusive; also: nearly all actives have a fitted effect of over 55% in size; as to activity change, negative = inhibition: % is scaled to controls: 0 for no effect and ±100 for the full control effect)
# How it was run: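 Luminescence, after 20 min with luciferin detection reagent, reflected CYP2C9 turnover during a 1 h NADPH-driven reaction at 37C. Enzyme-substrate mix contained 0.4% bovine serum albumin and was preincubated with compound 10 min at room temperature.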
# [3] = Primary qHTS for inhibitors of nuclear receptor binding SET domain protein 2 (NSD2) in an isogenic RCH-ACV NSD2 p.E1099K mutant (9B) (AID 1645876); also: nearly all actives have a fitted effect of over 70% in size
# [4] = Primary qHTS for inhibitors of nuclear receptor binding SET domain protein 2 (NSD2) in an RCH-ACV wild type WT cells (2C) (AID 1645877); also: nearly all actives have a fitted effect of over 70% in size
# [5] = target: N-terminal Xaa-Pro-Lys N-methyltransferase 1 (Homo sapiens) (UniProt Q9BV86); experiment: Confirmatory qHTS for Inhibitors of N-terminal methyltransferase 1 (NTMT1): MTaseGlo Assay (AID 1645874); also: nearly all actives have a fitted effect of over 65% in size;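 as to activity change, negative = inhibition: luminescence from SAH made as NTMT1 methylates SPKRIA peptide using SAM; 0% = DMSO control and -100% = no-enzyme control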
# How it was run: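 NTMT1 (125 nM) preincubated 15 min with compound and 100 uM SAM, then 1 uM SPKRIA peptide added for 30 min at room temperature. SAH detected by MTase-Glo luminescence; normalized to no-enzyme and DMSO controls, fitted to 4-parameter Hill.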
# [6] = target: Catechol O-methyltransferase (Homo sapiens) (UniProt P21964); experiment: Confirmatory Screen for Target Class Profiling of Small Molecule Inhibitors of Methyltransferases (AID 1745852; calls by dose curve; as to activity change, negative = inhibition: % is scaled to controls: 0 for no effect and ±100 for the full control effect); conditions: MTase-Glo luminescence, SAH detection, recombinant enzyme; measured here: COMT max response; stronger effect = lower value
# [7] = target: Guanidinoacetate N-methyltransferase (Homo sapiens) (UniProt Q14353); experiment: as above; conditions: activity change, negative = inhibition: at 57.3 µM (top of the series) unless noted
# [8] = target: Nicotinamide N-methyltransferase (Homo sapiens) (UniProt P40261); experiment: as above; conditions: MTase-Glo luminescence, SAH detection, recombinant enzyme; measured here: NNMT max response; stronger effect = lower value
# [9] = target: Phenylethanolamine N-methyltransferase (Homo sapiens) (UniProt P11086); experiment: as above; conditions: MTase-Glo luminescence, SAH detection, recombinant enzyme; measured here: PNMT max response; stronger effect = lower value
# [10] = target: Glutathione peroxidase 1 (Homo sapiens) (UniProt P07203); experiment: Primary qHTS Assay for Inhibitors of Recombinant Selenoprotein Glutathione Peroxidase 1 (GPX1) (AID 1845191); also: nearly all actives have a fitted effect of over 65% in size
# How it was run: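 10 nM GPX1 + cpd, 30 min RT; start w/ 1 mM GSH, 0.5 mM cumene hydroperoxide, 0.5 mM NADPH, 100 nM GR, 0.01% BSA; buffer 50 mM Tris-HCl pH 7.5, 2 mM EDTA, 150 mM NaCl; Fl 340/450, 0 & 15 min.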
# [11] = target: Cytochrome P450 3A4 (Homo sapiens) (UniProt P08684); experiment: Cytochrome P450 family 3 subfamily A member 4 (CYP3A4) small molecule antagonists: luciferase qHTS assay (AID 1645841; active = well fitted curve in the direction sought with a large enough effect in the repeat runs; an effect the other way counts as inactive or inconclusive; also: nearly all actives have a fitted effect of over 45% in size)
# How it was run: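 Luminescent CYP3A4 activity readout: compounds plus enzyme-substrate mix 10 min at room temperature, reaction started with NADPH regenerating system for 1 h, stopped with detection reagent, read after 20 min. Ketoconazole served as control.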
# Potency is read from the fitted curve at half-maximal effect.
# Sequence of Cytochrome P450 3A4 (Homo sapiens) (P08684 whole entry, looked up): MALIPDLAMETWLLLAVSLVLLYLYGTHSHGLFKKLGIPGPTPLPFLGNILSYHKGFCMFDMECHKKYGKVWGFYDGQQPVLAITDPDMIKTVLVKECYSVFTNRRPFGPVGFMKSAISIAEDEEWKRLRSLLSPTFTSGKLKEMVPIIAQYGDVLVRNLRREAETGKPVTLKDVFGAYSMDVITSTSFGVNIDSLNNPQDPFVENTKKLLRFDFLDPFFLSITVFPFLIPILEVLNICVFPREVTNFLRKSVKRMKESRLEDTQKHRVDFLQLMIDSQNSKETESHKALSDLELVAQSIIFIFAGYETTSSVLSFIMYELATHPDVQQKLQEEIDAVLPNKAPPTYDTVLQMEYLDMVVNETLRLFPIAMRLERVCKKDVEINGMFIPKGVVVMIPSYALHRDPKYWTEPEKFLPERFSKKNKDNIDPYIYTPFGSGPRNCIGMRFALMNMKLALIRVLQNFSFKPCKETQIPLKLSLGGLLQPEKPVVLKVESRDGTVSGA
# Sequence of Catechol O-methyltransferase (Homo sapiens) (P21964 whole entry, looked up): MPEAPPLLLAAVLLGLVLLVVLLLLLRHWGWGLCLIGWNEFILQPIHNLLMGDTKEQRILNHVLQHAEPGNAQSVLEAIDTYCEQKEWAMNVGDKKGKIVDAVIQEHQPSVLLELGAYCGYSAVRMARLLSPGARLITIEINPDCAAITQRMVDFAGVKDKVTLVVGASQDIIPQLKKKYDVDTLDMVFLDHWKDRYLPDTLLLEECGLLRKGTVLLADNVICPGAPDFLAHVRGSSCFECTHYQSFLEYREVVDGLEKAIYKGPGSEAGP
# Sequence of Phenylethanolamine N-methyltransferase (Homo sapiens) (P11086 whole entry, looked up): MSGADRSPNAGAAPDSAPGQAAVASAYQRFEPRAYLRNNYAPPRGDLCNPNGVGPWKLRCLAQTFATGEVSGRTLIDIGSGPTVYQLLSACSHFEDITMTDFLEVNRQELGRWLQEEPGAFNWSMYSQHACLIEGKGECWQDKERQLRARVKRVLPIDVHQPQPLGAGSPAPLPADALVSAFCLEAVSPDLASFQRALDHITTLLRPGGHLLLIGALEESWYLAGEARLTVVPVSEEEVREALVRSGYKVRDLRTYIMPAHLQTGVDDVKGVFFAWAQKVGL
# Sequence of Cytochrome P450 2D6 (Homo sapiens) (P10635 whole entry, looked up): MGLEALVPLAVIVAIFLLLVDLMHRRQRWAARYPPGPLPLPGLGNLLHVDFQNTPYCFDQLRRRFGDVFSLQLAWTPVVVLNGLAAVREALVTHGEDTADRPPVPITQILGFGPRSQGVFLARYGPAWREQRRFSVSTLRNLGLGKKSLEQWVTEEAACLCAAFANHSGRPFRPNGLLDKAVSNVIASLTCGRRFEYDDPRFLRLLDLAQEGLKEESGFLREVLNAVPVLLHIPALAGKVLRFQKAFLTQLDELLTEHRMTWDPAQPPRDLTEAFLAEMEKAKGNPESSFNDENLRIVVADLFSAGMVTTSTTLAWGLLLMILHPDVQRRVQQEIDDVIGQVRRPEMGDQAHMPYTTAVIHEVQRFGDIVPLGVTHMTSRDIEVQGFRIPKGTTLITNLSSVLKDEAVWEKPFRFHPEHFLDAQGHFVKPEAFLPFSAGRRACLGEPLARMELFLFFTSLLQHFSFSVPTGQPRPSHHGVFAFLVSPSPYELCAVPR
# Sequence of N-terminal Xaa-Pro-Lys N-methyltransferase 1 (Homo sapiens) (Q9BV86 whole entry, looked up): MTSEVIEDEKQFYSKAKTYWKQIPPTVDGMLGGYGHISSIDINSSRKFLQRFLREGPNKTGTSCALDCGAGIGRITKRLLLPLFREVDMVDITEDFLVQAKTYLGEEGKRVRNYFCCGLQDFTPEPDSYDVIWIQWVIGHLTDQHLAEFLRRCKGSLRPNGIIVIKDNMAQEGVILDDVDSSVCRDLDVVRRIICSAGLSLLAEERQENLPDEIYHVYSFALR
# Sequence of Glutathione peroxidase 1 (Homo sapiens) (P07203 whole entry, looked up): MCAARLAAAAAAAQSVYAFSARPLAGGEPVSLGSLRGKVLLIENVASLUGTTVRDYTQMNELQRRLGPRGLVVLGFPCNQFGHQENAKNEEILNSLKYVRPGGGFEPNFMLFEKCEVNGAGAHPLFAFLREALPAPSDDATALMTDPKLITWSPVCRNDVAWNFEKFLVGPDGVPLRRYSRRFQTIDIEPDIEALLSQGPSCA
# Sequence of Nicotinamide N-methyltransferase (Homo sapiens) (P40261 whole entry, looked up): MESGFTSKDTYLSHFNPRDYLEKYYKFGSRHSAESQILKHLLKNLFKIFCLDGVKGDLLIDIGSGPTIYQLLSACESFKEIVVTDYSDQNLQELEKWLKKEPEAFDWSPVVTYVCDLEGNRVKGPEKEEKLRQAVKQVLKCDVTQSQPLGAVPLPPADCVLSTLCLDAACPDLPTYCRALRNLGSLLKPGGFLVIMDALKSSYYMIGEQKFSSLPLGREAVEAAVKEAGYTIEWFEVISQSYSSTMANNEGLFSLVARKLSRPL
# Sequence of Cytochrome P450 2C9 (Homo sapiens) (P11712 whole entry, looked up): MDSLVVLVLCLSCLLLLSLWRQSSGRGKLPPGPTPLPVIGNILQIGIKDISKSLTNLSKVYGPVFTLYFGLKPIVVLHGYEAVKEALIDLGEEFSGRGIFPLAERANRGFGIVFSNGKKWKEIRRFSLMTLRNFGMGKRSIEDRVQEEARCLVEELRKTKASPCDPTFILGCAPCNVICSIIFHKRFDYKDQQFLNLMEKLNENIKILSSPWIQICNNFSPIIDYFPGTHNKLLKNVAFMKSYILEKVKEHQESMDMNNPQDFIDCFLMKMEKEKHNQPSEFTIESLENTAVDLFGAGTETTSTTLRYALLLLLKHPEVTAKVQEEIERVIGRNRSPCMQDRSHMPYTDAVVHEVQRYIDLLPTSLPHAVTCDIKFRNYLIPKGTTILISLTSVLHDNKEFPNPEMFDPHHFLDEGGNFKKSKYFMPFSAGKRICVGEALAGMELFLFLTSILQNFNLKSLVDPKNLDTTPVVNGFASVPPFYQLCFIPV
compound,measurement,setting,value
CC(Oc1ccc2[nH]nc(/C=C/c3cnn(CCO)c3)c2c1)c1c(Cl)cncc1Cl (configuration not stated),Potency,[1],2.39 µM (active)
same,Potency,[2],0.536 µM (active)
same,Potency,[3],115 nM (active)
same,Potency,[4],103 nM (active)
COc1cc2c(NC3CCN(CC4CCCCC4)CC3)nc(N3CCCN(C(C)C)CC3)nc2cc1OCCCN1CCCCC1,Potency,[1],12 µM (active)
same,Potency,[2],inactive
same,Potency,[5],34.5 µM (active)
same,Potency,[3],2.58 µM (active) and 5.25 µM (active)
same,Potency,[4],2.3 µM (active) and 3.32 µM (active)
same,activity,[6],-7.99%
same,"activity change, negative = inhibition",[7],-0.195%
same,activity,[8],-18.7%
same,activity,[9],-1.55%
same,Potency,[10],inactive
CN(C)C/C=C/C(=O)Nc1cc2c(Nc3ccc(F)c(Cl)c3)ncnc2cc1OC1CCOC1 (configuration not stated),Potency,[1],inactive
same,Potency,[2],15.1 µM (active)
same,Potency,[5],20 µM (active)
same,Potency,[3],2300 nM (active)
same,Potency,[4],2300 nM (active)
CCCNc1ccc2ncc(-c3ccc4[nH]ncc4c3)n2n1,Potency,[1],inactive
same,Potency,[2],inactive
same,Potency,[5],8.91 µM (active)
same,Potency,[3],258 nM (active)
same,Potency,[4],91.6 nM (active)
same,activity,[6],-53.8%
same,Potency,[7],8.57 µM (active)
same,activity,[8],-46%
same,activity,[9],-45.4%
CC(NC(=O)C(O)C(C)C)C(=O)NC1C(=O)N(C)CCc2ccccc21 (configuration not stated),Potency,[1],inactive
same,Potency,[2],inactive
same,Potency,[3],inactive
same,Potency,[4],inactive
O=[N+]([O-])c1cn2c(n1)OCC(OCc1ccc(OC(F)(F)F)cc1)C2 (configuration not stated),Potency,[1],inactive
CC(C)(F)C[C@@H](N[C@@H](c1ccc(-c2ccc(S(C)(=O)=O)cc2)cc1)C(F)(F)F)C(=O)NC1(C#N)CC1,Potency,[1],2.68 µM (active)
same,Potency,[2],19 µM (active)
same,Potency,[3],inactive
same,Potency,[4],inactive
NC(=O)C(CCC(F)(F)F)N(Cc1ccc(-c2ncon2)cc1F)S(=O)(=O)c1ccc(Cl)cc1 (configuration not stated),Potency,[1],12 µM (active)
CC(NC(=O)CCc1nc2ccccc2c(=O)[nH]1)c1ccccc1 (configuration not stated),Potency,[1],inactive
same,Potency,[2],inactive
same,Potency,[3],inactive
same,Potency,[4],inactive
Cn1nc(C(C)(C)C)cc1C(=O)NC(Cc1cccc(Cl)c1)C(=O)NCC#N (configuration not stated),Potency,[1],15.1 µM (active)
same,Potency,[2],15.1 µM (active)
CCc1cnn2c(NCc3ccc[n+]([O-])c3)cc(N3CCCCC3CCO)nc12 (configuration not stated),Potency,[1],inactive
same,Potency,[2],15.1 µM (active)
same,Potency,[3],9.2 nM (active)
CCn1c(=O)c(-c2ccn[nH]2)cc2c(C)nc(N)nc21,Potency,[1],inactive
same,Potency,[2],26.8 µM (active)
same,Potency,[5],inactive
same,Potency,[3],934 nM (active)
same,Potency,[4],1180 nM (active)
same,Potency,[10],4.09 µM (active)
COc1ccc(-n2[nH]c(=O)c3[nH]c4cc(Cl)ccc4c(=O)c3c2=O)c(C)c1,Potency,[1],inactive
same,Potency,[11],inactive
same,Potency,[2],inactive
same,Potency,[10],inactive
COc1cc2c(cc1OC)-c1[nH]nc(Nc3cccc(F)c3)c1C2,Potency,[1],21.3 µM (active)
same,Potency,[2],8.49 µM (active)
same,Potency,[3],91.6 nM (active)
same,Potency,[4],57.8 nM (active)
CCOc1cc(CC(=O)NC(CC(C)C)c2ccccc2N2CCCCC2)ccc1C(=O)O (configuration not stated),Potency,[1],inactive
same,Potency,[2],inactive
same,Potency,[3],inactive
same,Potency,[4],inactive
O=C(Nc1ccc(S(=O)(=O)C(F)(F)F)cc1)C1=CCN(c2ncccc2C(F)(F)F)CC1,Potency,[1],7.56 µM (active)
same,Potency,[2],3.01 µM (active)
same,Potency,[5],inactive
same,Potency,[3],7280 nM (active)
same,Potency,[4],10300 nM (active)
same,Potency,[10],inactive
CCOc1ccc(NC(=S)N2CCC(C(O)(c3ccccc3)c3ccccc3)CC2)cc1,Potency,[1],2.68 µM (active)
same,Potency,[2],9.52 µM (active)
same,Potency,[3],inactive
same,Potency,[4],inactive
CS(=O)(=O)NCC1CCC(Nc2nc3c(s2)CCSc2ccccc2-3)CC1 (configuration not stated),Potency,[1],10.7 µM (active)
CN1CCN(C2CCC(n3cc(-c4ccc(Oc5ccccc5)cc4)c4c(N)ncnc43)CC2)CC1 (configuration not stated),Potency,[1],12 µM (active)
same,Potency,[11],inactive
same,Potency,[2],inactive
same,Potency,[3],20.5 nM (active) and 74.2 nM (active)
same,Potency,[4],72.8 nM (active) and 74.2 nM (active)
same,activity,[6],-15.7%
same,"activity change, negative = inhibition",[7],0%
same,activity,[8],-13.2%
same,activity,[9],-72%
same,Potency,[10],inactive
CS(=O)(=O)N1CCC(NC(=O)c2[nH]ncc2NC(=O)c2c(Cl)cccc2Cl)CC1,Potency,[1],inactive
same,Potency,[11],inactive
same,Potency,[3],525 nM (active)
same,Potency,[4],332 nM (active)
same,Potency,[10],inactive
O=C(Nc1ccc(S(=O)(=O)Nc2nccs2)cc1)C(c1ccccc1)c1ccccc1,Potency,[1],19 µM (active)
same,Potency,[2],0.674 µM (active)
same,Potency,[3],inactive
same,Potency,[4],inactive
C[C@@H](Oc1cc(-n2cnc3ccc(OC4CCN(C)CC4)cc32)sc1C(N)=O)c1ccccc1C(F)(F)F,Potency,[1],8.49 µM (active)
same,Potency,[2],8.49 µM (active)
same,Potency,[5],12.6 µM (active)
same,Potency,[3],32.5 nM (active)
same,Potency,[4],25.8 nM (active)
same,activity,[6],-76.5%
same,Potency,[7],24.1 µM (active)
same,activity,[8],-64.9%
same,activity,[9],-73.6%
same,Potency,[10],inactive
Cc1cc(Nc2ncc3cc(-c4c(Cl)cccc4Cl)c(=O)n(C)c3n2)ccc1F,Potency,[1],inactive
same,Potency,[11],inactive
same,Potency,[2],6.74 µM (active)
same,Potency,[3],728 nM (active)
same,Potency,[4],817 nM (active)
same,Potency,[10],inactive
CCC(CC)C(=O)Nc1sc2c(c1C#N)CCC(C(C)(C)CC)C2 (configuration not stated),Potency,[1],inactive
same,Potency,[11],9.52 µM (active)
same,Potency,[3],inactive
same,Potency,[4],inactive
same,Potency,[10],inactive
CNC(=O)c1cccc(-c2ccc3c(N4CCOC[C@@H]4C)nc(N4CCOC[C@@H]4C)nc3n2)c1,Potency,[1],inactive and 15.1 µM (active)
same,Potency,[2],12 µM (active) and 10.7 µM (active)
same,Potency,[3],129 nM (active) and 326 nM (active) and 148 nM (active)
same,Potency,[4],230 nM (active) and 326 nM (active) and 296 nM (active)
Nc1ccccc1N,Potency,[1],14.6 µM (active)
same,Potency,[2],35.6 µM (active)
